Most compounds without a hit are left out; they make up all but 1.4% or so of the library.
PV pol inh: poliovirus RdRp elongation inhibitors, primary screen, biochemical, fluorescence polarization, total intensity; actives 0.66% (n = 150,000); % elongation, % (compound at 16.7 µg/mL); poliovirus polymerase elongation; stronger effect = lower value; AID 588519, 2011; in the data active = % elongation below about 90%
Target sequence (P03300 1749-2209 limits assumed): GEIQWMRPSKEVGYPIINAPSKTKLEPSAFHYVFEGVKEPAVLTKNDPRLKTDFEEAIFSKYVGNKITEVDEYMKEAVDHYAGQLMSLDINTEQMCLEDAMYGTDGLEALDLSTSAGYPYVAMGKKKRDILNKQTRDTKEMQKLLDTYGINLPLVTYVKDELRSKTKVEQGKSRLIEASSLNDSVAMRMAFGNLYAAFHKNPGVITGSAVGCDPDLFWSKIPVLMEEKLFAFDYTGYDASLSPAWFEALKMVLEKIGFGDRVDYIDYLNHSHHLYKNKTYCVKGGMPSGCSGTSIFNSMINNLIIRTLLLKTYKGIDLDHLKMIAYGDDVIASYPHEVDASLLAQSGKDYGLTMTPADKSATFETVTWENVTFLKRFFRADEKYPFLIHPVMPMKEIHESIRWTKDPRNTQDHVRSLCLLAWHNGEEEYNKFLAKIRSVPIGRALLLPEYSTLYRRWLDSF
AID504770: growth inhibition of E. coli YBA685, primary screen, V. cholerae RctB inhibitors; E. coli YBA685 rctB-dependent plasmid, OD600 growth, 3 h; stronger effect = lower value; actives 0.27% (n = 130,000); z-score (test concentration not listed); AID 504770, 2011; in the data active = z-score below about -2, passing the limit was not always enough
MenB inh: M. tuberculosis MenB inhibitors, primary screen, biochemical, absorbance; MenB enzyme assay, absorbance read-out; inhibition, % (test concentration not listed); actives 0.43% (n = 100,000); AID 540299, 2011; in the data active = inhibition above about 21%, passing the limit was not always enough
Mtb MbtI inh: MbtI salicylate synthase inhibitors, primary screen, biochemical, fluorescence intensity; P9WFX0; purified MbtI enzyme, fluorescence intensity read-out; inhibition, % (test concentration not listed); actives 0.89% (n = 100,000); in the data active = inhibition mostly above about 56%, no sharp cut-off; inactive = mostly below about 77%
Active calls of the source: *; i = inactive; . = no result given; ! = a repeat was not active.

SMILES | PV pol inh | AID504770 | MenB inh | Mtb MbtI inh
COc1ccc(CNc2nccs2)cc1OC | 101.0 | 1.3 | 28.8* | 3.5
N=C(N)SCc1csc(N)n1 | 87.0* | -0.45 | 7.4 | .
Cc1ccc2nc(-c3ccc(NC(=O)C4CC4)cc3)sc2c1 | . | -1.05 | . | .
CO/N=C1\CN(c2nc3c(cc2F)c(=O)c(C(=O)O)cn3C2CC2)CC1CN (stereo unspecified) | 100.0 | -3.6* | -1.0 | .
CN(C)CC1Cc2ccccc2O1 (stereo unspecified) | . | -1.4 | . | -11.4
COC(=O)C1CCN(C(c2ccc(F)cc2)c2ccc(F)cc2)CC1 | 100.0 | -0.2 | 20.5* | 0.9
C=CCn1c(=O)c(C(=O)NC)c(O)c2cc(OC)c(OC)cc21 | 102.0 | -0.15 | -2.4 | 90.0
COC(=O)c1cc(-c2ccccc2)sc1NC(=O)C1CCCO1 (stereo unspecified) | 85.0* | -0.85 | -32.8 | .
O=c1[nH]sc2ccccc12 | 98.0 | -6.1 | 51.1* | 105.1
CN(c1ccccc1)S(=O)(=O)c1ccc(C(=O)Nc2nnc(C(F)(F)F)o2)cc1 | 108.0 | 0.7 | -28.5 | 9.2
COc1ccc(C(=O)Nc2nc3c(s2)CCc2cc(OC)ccc2-3)cc1 | 80.0* | . | . | .
C/C(=N\O)c1ccc(-n2ccnc2)cc1 | . | 2 | . | .
CCOC(=O)CSc1nc2cccnc2s1 | 96.0 | 1.1 | 5.6 | 14.9
CC1CN(S(=O)(=O)c2cccs2)C(C)CN1S(=O)(=O)c1cccs1 (stereo unspecified) | 101.0 | 1.05 | -7.2 | -5.0
O[N+]1=CC=CCC1=S.On1ccccc1=S.[Zn] | 101.0 | -4* | 2.1 | 15.1
Cc1ccc(C(=O)c2nsc(Cl)c2Cl)cc1 | 96.0 | -0.45 | 10.6 | .
Cc1[nH]c2ccccc2c1C=Nc1ccc(N=Cc2c(C)[nH]c3ccccc23)cc1 | 118.0 | -1.05 | -30.0 | .
CCn1cc(C(=O)O)c(=O)c2cc(F)c(N3CCN(C(=S)NC(=O)c4c(-c5ccccc5)noc4C)CC3)cc21 | 102.0 | -0.7 | -12.5 | -42.1
CCn1cc(C(=O)O)c(=O)c2cc(F)c(N3CCN(C(=S)NC)CC3)cc21 | 109.0 | -7.2* | -13.6 | .
Nc1cc(C(F)(F)F)ccc1-n1cnc2ccccc21 | 102.0 | 1.05 | . | 90.1*
O=C(Nc1nc(-c2ccccc2)cs1)C1CCC1 | 100.0 | -0.05 | -29.3 | 9.8
O=C(Nc1nnc(C(F)(F)F)s1)c1ccccc1 | 100.0 | -0.65 | -34.3 | 91.5*
Cc1ccnc(SCC(N)=O)c1C#N | 102.0 | 0.2 | -18.9 | 22.3
Cc1c(-c2ccccc2)nc2ccccc2c1C(=O)O | 103.0 | 1.25 | 33.9* | -3.4
O=C(O)CCC(=O)c1ccc(Br)cc1 | 90.0* | -3.1* | . | -10.6
SMILES | PV pol inh | AID504770 | MenB inh | Mtb MbtI inh
CC(C)(C)Sc1ccc(C(=O)O)s1 | . | -0.3 | . | 57.4*
COc1ccc2c(c1)cc1n2CCN2CCN=C12 | 100.0 | -0.2 | -3.3 | -1.7
O=C(NCCCN1CCCC1)c1cc2cc3ccc(Cl)cc3nc2o1 | . | 0.75 | . | .
CCn1c(C)c2c(C)nn3cc(C)cc3c2c1C | 99.0 | -0.45 | -26.1 | -7.5
CCOC(=O)C1=C(CSc2nnc(-c3cccs3)n2-c2ccccc2)NC(=O)NC1C (stereo unspecified) | 105.0 | -2.45* | -40.0 | 15.2
COc1ccc2c(c1)C(C(C#N)C#N)C(C#N)=C(N)O2 (stereo unspecified) | . | -2.4* | . | .
CC(=O)N1CCN(C(=S)c2ccc(-c3cccc(Cl)c3Cl)o2)CC1 | 102.0 | 0.45 | -24.0 | 96.3*
CCOc1cc2c(cc1OCC)C1C(C(=O)NCCC(C)C)c3ccccc3C(=O)N1CC2 (stereo unspecified) | 102.0 | -2.9* | -12.0 | 12.8
Cc1ccc(C(=O)c2sc(Nc3ccc(F)cc3)c(C#N)c2N)cc1 | 77.0* | . | . | .
CS(=O)(=O)Nc1ccc(C(=O)CSc2ccc3c(c2)OCCO3)cc1 | 109.0 | -0.45 | -3.5 | 6.8
CCOC(=O)c1cc2c(ccn2-c2ccc(F)cc2)n1CC(=O)c1ccc2c(c1)OCCO2 | 102.0 | 2.15 | -52.5 | -7.7
CC(C)(C)N(N)C(=S)NCc1ccc(F)cc1 | 86.0* | -0.85 | -23.2 | 90.0*
Nc1sc2c(c1C(=O)Nc1ccc(Cl)cc1)CCC2 | 89.0* | -0.05 | -2.9 | .
C=CCn1c(C)cc(C(=O)CSC2=Nc3ccccc3C3CC=NN23)c1C (stereo unspecified) | 102.0 | -0.5 | 55.2* | 4.0
CC(=O)Nc1sc2c(c1-c1nsc(=O)o1)CCCC2 | 82.0* | -0.8 | -30.0 | .
CNC(=S)Nc1ccc(OC)cc1C | 100.0 | 1 | 5.3 | 7.8
O=C(Oc1cccc2cccnc12)c1cccc(F)c1 | . | -1.45 | . | -2.8
Cc1noc(C)c1CCNC(=O)C1CCN(c2ccccc2)C1=O (stereo unspecified) | 100.0 | 0.65 | 14.7 | -7.7
CCN1CCCC1CNc1cc(C)c2ccc(C)cc2n1 (stereo unspecified) | 88.0* | -1.2 | -19.7 | 4.3
Cc1csc2nc(CCNC(=O)CC3CCCC3)cn12 | 103.0 | -1.8 | -27.2 | -4.6
Nc1sc2c(c1C(=O)Nc1cccc(Cl)c1)CCCCC2 | 104.0 | 0.05 | -14.3 | .
CCN(CC)C(=O)COc1ccc2ccc(=O)oc2c1 | 104.0 | 0.05 | 9.0 | -42.9
CCC(C(=O)N1CCN(c2ccccc2)CC1)n1nc(C)c2sc3ccccc3c2c1=O (stereo unspecified) | 90.0* | . | . | .
Cc1nn(-c2ccccc2)c2c1P(=S)(N1CCOCC1)N(C)C(c1ccccc1)=N2 (stereo unspecified) | 82.0* | -0.5 | -4.8 | 79.7
O=C(NCc1ccco1)C(c1ccccc1)N(Cc1ccco1)C(=O)Cn1nnc2ccccc21 (stereo unspecified) | 102.0 | -0.5 | 34.4* | 1.4
SMILES | PV pol inh | AID504770 | MenB inh | Mtb MbtI inh
O=C1CC(Nc2ccccc2)C(=O)N1c1ccccc1Cl (stereo unspecified) | 107.0 | -0.5 | -8.1 | .
CCOC(=O)c1c(NC(=O)c2cc(-c3cccc(OC)c3)on2)sc2c1CCCC2 | 77.0* | . | . | .
CC(C)(C)Sc1ccc(SC#N)s1 | 95.0 | 0.75 | -32.4 | 80.6*
CCOc1ccc2c(c1)SC1=NS(=O)(=O)CCN12 | . | -0.5 | . | .
Cc1nc(Cc2nnc(SCC(=O)NC(C)(C)C)o2)cs1 | 103.0 | -0.35 | -18.9 | -6.8
CCCCCc1nnc(NC(=O)c2cccc(S(=O)(=O)N3CCCC3)c2)s1 | 101.0 | 1.3 | -37.9 | -1.9
CN1CCSc2ccc(C(=O)NCCCN3CCCCCC3)cc21 | 101.0 | -0.3 | -11.6 | -52.2
Oc1nc2ccccn2c1-c1c(O)nc2ccccn12 | 21.0* | 1.6 | . | 5.6
Cc1ccc(/C=C2/C(=O)NC(=O)N(C3CCCCC3)C2=O)cc1 | 99.0 | -0.7 | 3.1 | 5.6
CCOc1ccc(CCNC(=O)c2cnc3sc(N4CCCCCC4)nn3c2=O)cc1 | 107.0 | . | . | .
Cc1nc2ccccc2c(=O)n1-c1ccc(C(=O)NC(C)c2ccccn2)cc1 (stereo unspecified) | 34.0* | 1.75 | -35.3 | 0.0
O=C(NCCSc1nnnn1-c1ccccc1)c1ccccc1 | 103.0 | 0.25 | -13.3 | -4.5
CC1CC(C)CN(C(=O)Cn2c(SCC(=O)N(C(C)C)C(C)C)nc3ccccc32)C1 (stereo unspecified) | 102.0 | 1.15 | -71.1 | -8.1
N#Cc1c(-c2ccc3c(c2)OCO3)cc(-c2ccc(F)cc2)nc1N | 101.0 | -1.05 | -11.6 | 74.9

Assay outcomes deposited in PubChem BioAssay by ICCB-Longwood Screening Facility, Harvard Medical School.
